Measurements published in PubChem BioAssay (NCI).
Where “and” joins values, the source holds several entries; their conditions need not be identical. Equal values may be shown once. Compounds without any hit were thinned out: in the full panel of roughly 79,000, 15% have a hit. The source holds several records for some structures; these can differ, active in one and inactive in another. Calls of active or inactive are those of the source. No stated cut-off is given here; in the data, active means growth inhibition above about 70%; inactive means the rest.

Key:
[1] = NCI Yeast Anticancer Drug Screen. Data for the rad50 strain (AID 155);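 further: 0% = growth of vehicle-only cultures of the same strain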; conditions: S. cerevisiae rad50 strain growth inhibition; at 50.0 µM; stronger effect = higher value
Outline: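 Compounds were tested on a yeast strain with an engineered DNA damage repair alteration; the reported value is growth inhibition normalised to vehicle treatment.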

[2] = NCI Yeast Anticancer Drug Screen. Data for the mec2-1 strain (AID 157); conditions: S. cerevisiae mec2-1 strain, at 50.0 µM, stronger effect = higher value
Outline: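 Growth inhibition is read against vehicle-treated controls after compound exposure of the mec2-1 yeast strain, which is defective in DNA damage repair or cell cycle control.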

[3] = NCI Yeast Anticancer Drug Screen. Data for the sgs1 mgt1 strain (AID 161);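 further: 0% = growth of cultures given vehicle only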; conditions: S. cerevisiae sgs1 mgt1 strain, at 50.0 µM, stronger effect = higher value
Outline: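 Growth of a repair-deficient yeast mutant was monitored after compound treatment and expressed as inhibition relative to vehicle-treated cultures.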

[4] = NCI Yeast Anticancer Drug Screen. Data for the cln2 rad14 strain (AID 165);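 further: 0% = growth equal to vehicle treated cultures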; conditions: S. cerevisiae cln2 rad14 strain, at 50.0 µM, stronger effect = higher value
Outline: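 Growth inhibition, relative to vehicle-treated controls, is the read-out. The test organism is a yeast strain with defined genetic alterations, cln2 rad14.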

[5] = NCI Yeast Anticancer Drug Screen. Data for the bub3 strain (AID 167); conditions: S. cerevisiae bub3 mutant strain, at 50.0 µM, stronger effect = higher value
Outline: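 Growth of a checkpoint-deficient yeast mutant is measured after compound exposure. Values represent inhibition relative to vehicle.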

[6] = NCI Yeast Anticancer Drug Screen. Data for the mlh1 rad18 strain (AID 175); conditions: S. cerevisiae mlh1 rad18 strain growth inhibition; at 50.0 µM; stronger effect = higher value
Outline: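 Cells of a genetically altered yeast strain, deficient in DNA damage repair, were treated with compound. Their growth was then compared with that of vehicle-treated cultures to give inhibition.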

| SMILES | growth inhibition [1] | growth inhibition [2] | growth inhibition [3] | growth inhibition [4] | growth inhibition [5] | growth inhibition [6] |
| --- | --- | --- | --- | --- | --- | --- |
| O=C(O)/C=C(/Oc1ccc(Cl)cc1Cl)C(=O)O | 5.8% (inactive) and 19.7% (inactive) | -3.25% (inactive) and 6.45% (inactive) | 6.35% (inactive) and 9.85% (inactive) | -19.9% (inactive) and 15.4% (inactive) | 17.9% (inactive) | 11.8% (inactive) and 19.7% (inactive) |
| COc1ccc(-c2cc(-c3ccco3)c(C#N)c(=O)n2C2OC(COC(C)=O)C(OC(C)=O)C(OC(C)=O)C2OC(C)=O)cc1 (stereo unspecified) | 8.3% (inactive) and -23% (inactive) | 12.3% (inactive) and 1.9% (inactive) | 23.9% (inactive) and 4% (inactive) | 42.2% (inactive) and 8.8% (inactive) | 16.8% (inactive) and -2.2% (inactive) | 11.1% (inactive) and -19.1% (inactive) |
| COc1c2c(cc(O)c1C(C)=O)OC(C)(C)C=C2 | -4.8% (inactive) and 16.6% (inactive) | -37.5% (inactive) and -36.5% (inactive) | -11.6% (inactive) and 16% (inactive) | -14.9% (inactive) and 11.6% (inactive) | -12.1% (inactive) and 18.1% (inactive) | -15% (inactive) and 5.85% (inactive) |
| COC1OC(COC(=O)NCCCCC(=O)C(F)(F)C(F)(F)C(F)(F)C(F)(F)C(F)(F)C(F)(F)C(F)(F)F)C(O)C(O)C1O (stereo unspecified) | -34.9% (inactive) and -29.9% (inactive) | -22.2% (inactive) and -30.1% (inactive) | -10% (inactive) and -11.4% (inactive) | -2.5% (inactive) and -8.2% (inactive) | -18.4% (inactive) and -26.4% (inactive) | -2.9% (inactive) and -3.6% (inactive) |
| CC(=O)Nc1ccccc1Cl | 31.6% (inactive) and 6% (inactive) | 6.7% (inactive) and -9.05% (inactive) | 14.2% (inactive) and -20.4% (inactive) | 24.9% (inactive) and -20.1% (inactive) | 20.2% (inactive) and -15.1% (inactive) | -11.4% (inactive) and 21.4% (inactive) |
| O=S(=O)(O)c1cc(N=Nc2cc(S(=O)(=O)O)c3cccnc3c2O)ccc1/C=C/c1ccc(N=Nc2cc(S(=O)(=O)O)c3cccnc3c2O)cc1S(=O)(=O)O | -16.7% (inactive) and 18.6% (inactive) | -17.4% (inactive) and 7.65% (inactive) | -26.5% (inactive) and 7.4% (inactive) | -24.4% (inactive) and -55.5% (inactive) | -18.6% (inactive) and -62.5% (inactive) | -111% (inactive) and -27.9% (inactive) |
| CCOC(=O)C(N)CCSC (stereo unspecified) | -22.8% (inactive) and -14.2% (inactive) | -14.3% (inactive) and -7.65% (inactive) | -13.8% (inactive) and -1% (inactive) | -39.4% (inactive) and -16.6% (inactive) | -13.3% (inactive) and -8.95% (inactive) | -5.05% (inactive) and -17.5% (inactive) |
| CC(Cc1ccccc1)NC1=NCCO1 (stereo unspecified) | -10.2% (inactive) and -16.2% (inactive) | -4.95% (inactive) and -18.4% (inactive) | 0.55% (inactive) and 1.5% (inactive) | 17.1% (inactive) and -13.2% (inactive) | -25.9% (inactive) and -27.4% (inactive) | 0.1% (inactive) and 72.5% (active) |
| CC(C)CC(NC(=O)COc1ccc(Cl)cc1Cl)C(=O)O (stereo unspecified) | -16.8% (inactive) and -4.25% (inactive) | -3.15% (inactive) and -14.4% (inactive) | 7.55% (inactive) and -4.15% (inactive) | -50.5% (inactive) and -21.7% (inactive) | 4.5% (inactive) and 13.7% (inactive) | -3.8% (inactive) and -11.1% (inactive) |
| C/C(=N\NC(=O)c1ccncc1)c1ccc(F)cc1 | 3.95% (inactive) and -7.7% (inactive) | 9.55% (inactive) and -14.3% (inactive) | 4.15% (inactive) and -16.4% (inactive) | 3.85% (inactive) and 0.7% (inactive) | 5.5% (inactive) and -28.4% (inactive) | 14.3% (inactive) and -4.6% (inactive) |
| COc1cc(NCCCNc2c3ccc(Cl)cc3nc3ccc(OC)cc23)c2ncccc2c1 | -3.5% (inactive) and 79.2% (active) | -13.9% (inactive) and 24% (inactive) | 8.15% (inactive) and 70% (active) | -0.35% (inactive) and 54.1% (inactive) | -18.2% (inactive) and 50.2% (inactive) | -4.6% (inactive) and 85.9% (active) |
| N/N=C(/C(=O)c1ccccc1)c1ccccc1 | -10% (inactive) and 18% (inactive) | 5.4% (inactive) and 10% (inactive) | 5.4% (inactive) and 0.5% (inactive) | 11.6% (inactive) and -56% (inactive) | -3.1% (inactive) and -1.85% (inactive) | 10.2% (inactive) and 7.9% (inactive) |
| O=c1nc(-c2ccccc2)cc(CC(O)(c2ccc(C(F)(F)F)cc2)c2ccc(Cl)c(Cl)c2)[nH]1 (stereo unspecified) | 1.8% (inactive) and 28.8% (inactive) | 15% (inactive) and 15.4% (inactive) | 5.55% (inactive) and 25.8% (inactive) | -17.8% (inactive) and -26.6% (inactive) | 25.7% (inactive) and 54.4% (inactive) | 8.35% (inactive) and 11.3% (inactive) |
| COc1cc([N+](=O)[O-])c(S(=O)(=O)O)cc1N | -7.95% (inactive) and 30.1% (inactive) | 22.8% (inactive) and 6.65% (inactive) | -11.8% (inactive) and -0.8% (inactive) | -23.7% (inactive) and 16.8% (inactive) | 7.2% (inactive) and 16.3% (inactive) | -0.75% (inactive) and 38.9% (inactive) |
| Cc1c2cc(O)c(=O)cc-2oc2cc(O)c(O)cc12 | 45.9% (inactive) and 30.5% (inactive) | 29.6% (inactive) and 6.2% (inactive) | 36.1% (inactive) and 50.1% (inactive) | 20.9% (inactive) and 31.9% (inactive) | 36.7% (inactive) and 47.6% (inactive) | 40.1% (inactive) and 34.9% (inactive) |
| O=C(O)CN(CCO)CCO | -17.9% (inactive) and -21.6% (inactive) | 7.65% (inactive) and -16.6% (inactive) | 21.4% (inactive) and 12.2% (inactive) | -29.1% (inactive) and 1.45% (inactive) | -27.9% (inactive) and -16.8% (inactive) | -18% (inactive) and 10.1% (inactive) |
| CC1C2C=CC(C2)C1C(=O)O (stereo unspecified) | 5.15% (inactive) and 13.9% (inactive) | 28.8% (inactive) and 5.1% (inactive) | -0.05% (inactive) and 5.85% (inactive) | -42% (inactive) and 9.65% (inactive) | 7.8% (inactive) and -1.95% (inactive) | 7.1% (inactive) and 11.2% (inactive) |
| C=CCOC(=O)C(C)OC(=O)C(C)O (stereo unspecified) | 35.3% (inactive) and 15.3% (inactive) | 11.8% (inactive) and 10.6% (inactive) | 13.6% (inactive) and -3.75% (inactive) | 11.6% (inactive) and -4% (inactive) | 6.85% (inactive) and -0.4% (inactive) | 9.85% (inactive) and 1.9% (inactive) |
| CCOC(=O)CC1(O)C=CC(=O)C=C1 | 9.25% (inactive) and 14.2% (inactive) | 0.5% (inactive) and -5.6% (inactive) | 0.55% (inactive) and -5.1% (inactive) | 15.1% (inactive) and 21.2% (inactive) | 6.65% (inactive) and 22.9% (inactive) | -6.2% (inactive) and 36.4% (inactive) |
| O=C(NS(=O)(=O)c1ccccc1)OCc1ccccc1 | 4.65% (inactive) and -18.1% (inactive) | -11.8% (inactive) and -4.35% (inactive) | -14.8% (inactive) and -15.3% (inactive) | -22.2% (inactive) and -31.8% (inactive) | 16.7% (inactive) and 24.8% (inactive) | -6.1% (inactive) and 6.1% (inactive) |
| CC1(C)Nc2ccccc2C(c2ccccc2)=NC1=O | -2.7% (inactive) and 4.8% (inactive) | -17.1% (inactive) and -15.2% (inactive) | -7% (inactive) and 0.85% (inactive) | -5.75% (inactive) and -0.25% (inactive) | -4.7% (inactive) and -4.6% (inactive) | 12.7% (inactive) and 13.3% (inactive) |
